Experimental data taken from publication PMC5836133, “The intracellular immune receptor Rx1 regulates the DNA-binding activity of a Golden2-like transcription factor”.
The full ranking holds about 16,000 sequences; the median of “e-score” is about -0.044, and the highest 2% start at about 0.38. Many of the other results were omitted from the sample, so the highest values are more common in it than they were.

Target: T1, GST-NbGlk1(82-244) (Nicotiana benthamiana)
T1 chain: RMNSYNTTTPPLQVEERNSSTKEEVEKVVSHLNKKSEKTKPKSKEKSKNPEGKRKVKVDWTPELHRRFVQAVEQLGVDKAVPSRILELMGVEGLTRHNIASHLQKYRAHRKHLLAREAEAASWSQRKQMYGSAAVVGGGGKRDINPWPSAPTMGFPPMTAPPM
Experiment: protein-binding microarray; NbGlk1 is a Golden2-like transcription factor of Nicotiana benthamiana; high values mean tight binding
Settings: protein: recombinant; tags: GST (pTH6838); dsDNA, one strand shown

Sequence	binding signal
AGGAGAAT	0.267 ± 0.0583 E-score
CACCGATA	0.256 ± 0.0751 E-score
AGATCCTG	0.369 ± 0.0433 E-score
ATTTAGAA	0.279 ± 0.0333 E-score
ATCTCCAG	0.293 ± 0.0251 E-score
AAATCTCG	0.4626 ± 0.00233 E-score
AGAGATTC	0.434 ± 0.028 E-score
ACTAAGAT	0.231 ± 0.0287 E-score
ATAATCCC	0.212 ± 0.0485 E-score
AAAGGATT	0.372 ± 0.061 E-score
ATATCGAA	0.272 ± 0.135 E-score
AGCGATCC	0.274 ± 0.0142 E-score
AAGCGGAT	0.227 ± 0.0367 E-score
ATATCGGC	0.354 ± 0.0162 E-score
AGATACGA	0.332 ± 0.0469 E-score
ATTCTCAC	0.299 ± 0.0167 E-score
CAAATCAA	0.228 ± 0.037 E-score
ATCTTATA	0.342 ± 0.00345 E-score
AATCAATT	0.213 ± 0.116 E-score
AAGATCTT	0.399 ± 0.0153 E-score
AAGGATTA	0.278 ± 0.0334 E-score
AATCCAGC	0.364 ± 0.00724 E-score
ATTTCTCA	0.248 ± 0.108 E-score
AATCCTAG	0.388 ± 0.0422 E-score
AATCCCGC	0.335 ± 0.0716 E-score

Sequence	binding signal
AAATCTTA	0.44 ± 0.0386 E-score
ATGGATAC	0.25 ± 0.0455 E-score
ATTTCCAA	0.36 ± 0.0335 E-score
ATCTGCAA	0.317 ± 0.0136 E-score
AGCGATCG	0.204 ± 0.00262 E-score
ATCTGGAC	0.346 ± 0.0997 E-score
AAGAATCC	0.455 ± 0.016 E-score
AAATCGGT	0.325 ± 0.0221 E-score
ATTCCCTA	0.3669 ± 0.00312 E-score
ATCGTAAT	0.375 ± 0.0645 E-score
AATCAACA	0.259 ± 0.102 E-score
AGATCTCG	0.431 ± 0.0229 E-score
ATGTAATC	0.462 ± 0.0104 E-score
ATTGCGCG	0.378 ± 0.00773 E-score
CAAAATCG	0.386 ± 0.0304 E-score
AATATAAA	0.254 ± 0.107 E-score
AGTATCGG	0.202 ± 0.042 E-score
ATTACGGC	0.278 ± 0.0482 E-score
AAAGTGAT	0.217 ± 0.169 E-score
ATATCTTC	0.412 ± 0.0234 E-score
ATTGCAAA	0.212 ± 0.0169 E-score
AGAGATAC	0.222 ± 0.0223 E-score
ATACATAT	0.204 ± 0.0258 E-score
ATATTCTG	0.342 ± 0.04 E-score
ATTCGATC	0.207 ± 0.00438 E-score

Sequence	binding signal
AGGAATCA	0.32 ± 0.0361 E-score
ATTTCGTG	0.367 ± 0.0218 E-score
ATCTGAGG	0.265 ± 0.031 E-score
AGTATCTG	0.339 ± 0.041 E-score
ATAGATTA	0.339 ± 0.0049 E-score
ACTGGAAT	0.256 ± 0.0159 E-score
ATCGCCAA	0.206 ± 0.00895 E-score
ATAATCAC	0.214 ± 0.0373 E-score
ATAGGATA	0.247 ± 0.133 E-score
ACCGAAAT	0.338 ± 0.0315 E-score
AATCTTAG	0.393 ± 0.0231 E-score
AAACGGAT	0.245 ± 0.00295 E-score
ATAATTTC	0.227 ± 0.0306 E-score
AGGAAATC	0.4891 ± 0.000893 E-score
ACTGCAAT	0.211 ± 0.0632 E-score
ATCTCACA	0.289 ± 0.0836 E-score
AGATACCA	0.204 ± 0.131 E-score
AGATTGCG	0.4943 ± 0.000727 E-score
ATATTCAA	0.213 ± 0.11 E-score
AACAAGAT	0.228 ± 0.0325 E-score
ATATCAGG	0.305 ± 0.00775 E-score
ACGAAATC	0.477 ± 0.0103 E-score
ATACGCGC	0.223 ± 0.0538 E-score
AATCCCGT	0.366 ± 0.0273 E-score
ATCCCGTA	0.31 ± 0.0475 E-score

Sequence	binding signal
ATTTCAAA	0.231 ± 0.179 E-score
AACGCGAT	0.341 ± 0.0519 E-score
ATAAAATC	0.409 ± 0.00541 E-score
AAATCATA	0.343 ± 0.0134 E-score
ATGGATTC	0.425 ± 0.0111 E-score
ATCCCGCA	0.289 ± 0.00853 E-score
ATAATATC	0.347 ± 0.0287 E-score
AGGATTTC	0.469 ± 0.0121 E-score
AATCCTAT	0.376 ± 0.0141 E-score
AGATTTTG	0.4649 ± 0.003 E-score
ATATCTCA	0.3895 ± 0.00167 E-score
ATTCCCCA	0.256 ± 0.075 E-score
AATGCGAT	0.246 ± 0.145 E-score
AAGCGAAT	0.291 ± 0.0479 E-score
ATATCTTG	0.436 ± 0.0173 E-score
AATCATCA	0.212 ± 0.0286 E-score
AAAGATCT	0.38 ± 0.023 E-score
AGGATCCT	0.307 ± 0.0236 E-score
AGGCAATC	0.417 ± 0.0072 E-score
ATCTATGG	0.205 ± 0.011 E-score
AATCTTTG	0.378 ± 0.0158 E-score
ATATATTC	0.281 ± 0.0514 E-score
AATAGGAT	0.218 ± 0.15 E-score
ATATATAT	0.244 ± 0.0459 E-score
ATCGCAAT	0.397 ± 0.0277 E-score

Sequence	binding signal
AGGATACG	0.357 ± 0.0118 E-score
ATGGCAAT	0.237 ± 0.0667 E-score
AACAAATC	0.302 ± 0.043 E-score
AATCGATC	0.26 ± 0.0524 E-score
ACGTAATA	0.285 ± 0.0122 E-score
AGACAATC	0.3189 ± 0.000404 E-score
ATTATCCC	0.261 ± 0.0646 E-score
ATAGGATC	0.255 ± 0.0193 E-score
AATCACCG	0.281 ± 0.0154 E-score
AATCGGTA	0.257 ± 0.0795 E-score
ATTATTCC	0.252 ± 0.0429 E-score
ATATAGAA	0.254 ± 0.0436 E-score
AAGAAAAT	0.34 ± 0.023 E-score
ATATAAAA	0.212 ± 0.0169 E-score
AGAATCCC	0.433 ± 0.00879 E-score
AAGATATT	0.393 ± 0.0518 E-score
AAAATCTG	0.478 ± 0.0028 E-score
ATCCGTTG	0.233 ± 0.0162 E-score
AGAATCCA	0.456 ± 0.0261 E-score
ATTTCATA	0.353 ± 0.0105 E-score
ATTCCTAG	0.202 ± 0.0268 E-score
AATCTAAC	0.413 ± 0.0271 E-score
ATCGCACC	0.247 ± 0.126 E-score
ATCTTAGA	0.243 ± 0.155 E-score
ATATTGTC	0.261 ± 0.0163 E-score

Sequence	binding signal
ACGATCCT	0.272 ± 0.0244 E-score
AAATCCGT	0.401 ± 0.0483 E-score
AGAAGATC	0.383 ± 0.0277 E-score
ACCAAATC	0.406 ± 0.00414 E-score
AAGATCCG	0.332 ± 0.0135 E-score
AATATCAA	0.322 ± 0.0489 E-score
AATCCCTC	0.293 ± 0.0225 E-score
ATCAGAAG	0.24 ± 0.0447 E-score
AAGAATAT	0.331 ± 0.00702 E-score
ACAAGAAT	0.273 ± 0.0228 E-score
AGATACGC	0.422 ± 0.0238 E-score
ATCCGAGA	0.308 ± 0.0203 E-score
ATAACGCA	0.2 ± 0.0382 E-score
AATATTTG	0.2529 ± 0.00132 E-score
ATCGCGAG	0.33 ± 0.00694 E-score
ATCGAGAA	0.236 ± 0.0184 E-score
ATTTCGTA	0.399 ± 0.0199 E-score
AATATCCA	0.396 ± 0.0292 E-score
AAGATTAT	0.288 ± 0.039 E-score
ATCTCTCG	0.231 ± 0.0608 E-score
ATCCGGAC	0.272 ± 0.0502 E-score
AAATAGAT	0.264 ± 0.0472 E-score
ATCGGAAA	0.25 ± 0.0729 E-score
AATTTCGG	0.245 ± 0.0953 E-score
AAATCCTT	0.392 ± 0.0185 E-score

Sequence	binding signal
AAGCATAT	0.213 ± 0.0284 E-score
ATCGTAAA	0.239 ± 0.0266 E-score
ATTACGAA	0.341 ± 0.0714 E-score
AATCCTGT	0.371 ± 0.0247 E-score
CAAGAATC	0.3851 ± 0.0038 E-score
AGGAAAAT	0.226 ± 0.0215 E-score
AATCTAAG	0.402 ± 0.0258 E-score
AGGATATG	0.301 ± 0.025 E-score
AATATTAG	0.209 ± 0.0412 E-score
AATCATTA	0.201 ± 0.157 E-score
AATTCTAT	0.22 ± 0.114 E-score
AACCGGAT	0.233 ± 0.0852 E-score
ATCGCCAC	0.22 ± 0.062 E-score
AATATTCC	0.341 ± 0.0191 E-score
ATCAGTAA	0.214 ± 0.0917 E-score
AATCAGAA	0.333 ± 0.0384 E-score
AATCTAGT	0.421 ± 0.0336 E-score
AATATCCT	0.389 ± 0.005 E-score
AGATCCCT	0.298 ± 0.00953 E-score
ATTTTATA	0.281 ± 0.0713 E-score
ATATCACG	0.347 ± 0.0113 E-score
ATGGTAAT	0.305 ± 0.00923 E-score
